3CLpro inhibitor – SARS-CoV 3CLpro protease inhibition. recombinant SARS-CoV 3CLpro, quenched FRET peptide cleavage. P0C6X7. inhibition, % at 6 µM. 290,000 tested, 0.14% active; in the data active = inhibition above about 12%
BJeLR viability – kills HRASV12-expressing BJeLR cells. BJeLR (HRASV12) viability, CellTiter-Glo ATP luminescence, 48 h. inhibition, % (concentration not given with the values). 300,000 tested, 0.17% active. AID 1554; in the data active = inhibition above about 50%
PrPC surface inh – cell surface PrPC inhibition, primary TR-FRET screen; TR-FRET read-out; 370,000 tested, 0.43% active; AID 720596; inhibition, % at 13.8 µM; in the data active = inhibition above about 24%; also: 0% = median of the test wells and 100% = reference compound wells
VHR inh abs – DUSP3 (human) phosphatase inhibition; P51452; recombinant VHR phosphatase, pNPP absorbance; inhibition, % at 13.3 µM; 290,000 tested, 0.52% active; in the data active = inhibition above about 50%
PrPC confirm – cell surface PrPC inhibition, TR-FRET confirmation | 1,500 tested, 65% active | AID 743200 | cell surface PrPC level | inhibition, % at 13.8 µM | shares compounds with PrPC surface inh; in the data active = inhibition above about 25%
LD9 tox – LD9 cell cytotoxicity, PrPc inhibitor counter-screen; inhibition, % at 13.8 µM; AID 743201; LD9 cells cytotoxicity, luminescence viability; 1,500 tested, 29% active; shares compounds with PrPC surface inh; in the data active = inhibition above about 9.5%
Active calls of the source: *; nt = not tested or not shown; ! = a repeat was not active. Rows were chosen to be rich in hits. Some 1.1% of all compounds tested hit in one or more screens of this group.

SMILES | 3CLpro inhibitor | BJeLR viability | PrPC surface inh | VHR inh abs | PrPC confirm | LD9 tox
CCOC(=O)C(CC)Sc1nnc2c3cc(C)ccc3n(C)c2n1 (stereo unspecified) | 3.6 | -3.6 | 30.1* | 15.4 | 34.5* | -4.9
C=CCN(CC=C)C(=O)c1ccc(OC2CCN(S(=O)(=O)N(C)C)CC2)cc1 | 3.1 | 3.5 | 0.4 | 7.8 | nt | nt
COCC1CCN(Cc2c(C(=O)N3CCOCC3)nc3c(C)cccn23)C1 (stereo unspecified) | nt | nt | -7.2 | nt | nt | nt
Brc1cc2[nH]cnc2c2ccccc12 | -0.2 | 13.8 | 60.8* | -11.0 | 78.8* | -8.2
Cc1ccc(-c2c(CC(=O)O)c(C)nc3sc4c(c23)CCCC4)cc1 | 2.5 | -0.3 | 36.4* | nt | 44.0* | -4.1
CC(=O)Nc1ccc(S(=O)(=O)N2CCC(C(=O)NCCC(=O)Nc3ccccc3)CC2)cc1 | 4.2 | 1.6 | -3.3 | -5.9 | nt | nt
CCN1C(=O)[C@H]2[C@H]3CN=C(SCc4ccc(C)cc4)N3[C@@](Cc3ccccc3)(C(=O)OC)[C@H]2C1=O | nt | nt | -0.3 | nt | nt | nt
CC(C)(C)c1ccc(OCCC(=O)Nc2cccc(S(=O)(=O)N3CCCCC3)c2)cc1 | 0.7 | 2.4 | 24.5* | -5.3 | 19.8 | -0.6
Cc1ccc(C(=O)O)cc1N1C(=O)c2cccc3c([N+](=O)[O-])ccc(c23)C1=O | 1.7 | -0.6 | -13.4 | 1.3 | nt | nt
CN(C)S(=O)(=O)c1ccc(N2CCCC2)c(C(=O)NCC(=O)Nc2ccc(F)c(F)c2)c1 | nt | nt | -4.6 | nt | nt | nt
Cn1c(NCc2ccccc2)nc2cc(-c3ccccc3)sc2c1=O | nt | nt | 3.1 | nt | nt | nt
N/C(=N\OC(=O)COc1ccc2ccccc2c1Br)c1cccnc1 | 1.5 | 5.6 | 47.4* | 14.9 | 78.2* | 2.6
Cn1nc(C2CC2)cc1NC(=O)C1(C)CCN1C(=O)CCc1ccccc1 (stereo unspecified) | nt | nt | -4.5 | nt | nt | nt
Cc1ccc(C(=O)Nc2cc(S(=O)(=O)N3CCOCC3)ccc2N2CCCC2)cc1 | nt | nt | 46.0* | nt | 49.6* | -8.2
NC(=O)COC(=O)CSc1cccc2cccc(Cl)c12 | -3.6 | 3.0 | 39.5* | 15.5 | 51.7* | 0.7
c1ccc(-c2cccc(CNc3nc(-c4ccccn4)nnc3-c3ccccc3)c2)cc1 | nt | nt | 33.0* | nt | 35.6* | 25.2*
NC(=O)CSc1nnc(CNc2ccc(F)cc2)n1CC1CCCO1 (stereo unspecified) | 1.8 | 4.6 | 2.3 | -20.8 | nt | nt
COc1ccc2[nH]c3c(N4CC(C)OC(C)C4)ncnc3c2c1 (stereo unspecified) | -2.9 | -3.7 | 6.0 | 15.8 | nt | nt
COC(=O)C1=C(C)N(Cc2ccc(Br)cc2)C(=S)NC1c1cccc(OC)c1 (stereo unspecified) | nt | nt | 3.2 | nt | nt | nt
O=C1CCC(c2ccc3ccccc3c2)O1 (stereo unspecified) | nt | nt | 5.2 | nt | nt | nt
Cn1c(SCc2ccc(Cl)cc2)nnc1-c1ccc2nonc2c1 | 3.2 | 13.0 | 70.0* | 24.9 | -24.1 | -0.4
O=C(NC(CO)(CO)CO)c1coc(=O)c(Br)c1 | 4.0 | 3.1 | 45.8* | 13.6 | -4.5 | -3.6
CCN(CC)c1ccc(NC(=O)CNCc2ccccc2Cl)c(C)c1 | -5.2 | -4.4 | -1.9 | 3.5 | nt | nt
O=C(Oc1ccc(N2C(=O)CCC2=O)cc1)c1ccco1 | 8.6 | 10.6 | 0.7 | 1.4 | nt | nt
CCc1nonc1NC(=O)c1oc2cc(Br)ccc2c1C | 3.5 | 5.2 | 28.5* | -3.6 | 90.7* | -4.6
SMILES | 3CLpro inhibitor | BJeLR viability | PrPC surface inh | VHR inh abs | PrPC confirm | LD9 tox
Cc1csc(NC(=O)CSc2nc(C(C)C)nc3ccccc23)n1 | -3.1 | 5.9 | 83.9* | 11.3 | 105.1* | -4.7
O=C1C(=C(c2ccccc2)N2CCOCC2)Cc2ccccc21 | nt | nt | 33.0* | nt | 4.0 | 98.3*
C[C@H]1CN([C@@H](C)CO)S(=O)(=O)c2ccc(Br)cc2O[C@@H]1CN(C)C(=O)C1CCOCC1 | nt | nt | -1.6 | nt | nt | nt
CCOC(=O)C1(C)CCN1C(=O)c1cc(F)ccc1C (stereo unspecified) | nt | nt | -4.7 | nt | nt | nt
COc1cccc2c1C(=O)CC1C2CCC2CC(=O)CCC21C (stereo unspecified) | nt | -1.2 | -6.3 | nt | nt | nt
COc1ccc(Oc2nc(-c3ccccn3)ncc2OC)cc1 | -7.2 | 1.7 | -0.9 | -2.4 | nt | nt
Cn1c(/C=N/Nc2nc3ccccc3[nH]2)nc2ccccc21 | 5.4 | -1.3 | -13.1 | 20.4 | nt | nt
O=C(COC(=O)COc1ccc(Br)cc1)NC1CCS(=O)(=O)C1 (stereo unspecified) | nt | nt | -7.2 | nt | nt | nt
CC(C)(C)OC(=O)N1CCC(N[C@@H](Cc2ccccc2)C(=O)NCCc2c[nH]c3ccccc23)(C(=O)NC2CCCCC2)CC1 | nt | nt | 26.7* | nt | 11.7 | -4.0
COC(=O)CCC(=O)N1CCC(CCC(=O)NCc2ccc(F)cc2)CC1 | 1.4 | -4.8 | -1.8 | 2.3 | nt | nt
OC(c1cccnc1)c1nc(/C=C/c2ccc(C(F)(F)F)cc2)cs1 (stereo unspecified) | nt | nt | -3.4 | nt | nt | nt
NC(=O)C1CCN(C(=O)c2cc(-c3ccccc3Cl)nc3ccccc23)CC1 | nt | nt | 42.5* | nt | 43.2* | -4.6
Cc1cccc(NS(=O)(=O)c2ccc3oc(=O)ccc3c2)c1C | 0.7 | 2.4 | 37.2* | 2.3 | 20.3 | -5.8
O=C1NC[C@@H](CCCCN2C[C@H](Cc3ccc(O)cc3)N(Cc3ccccc3)C(=O)C2=O)N(Cc2ccccc2)C1=O | nt | nt | 2.2 | nt | nt | nt
O=C(CCC(=O)c1ccc(F)cc1)NC1CCCN(Cc2ccccc2F)C1 (stereo unspecified) | 1.6 | -10.9 | 6.6 | 11.4 | nt | nt
COc1cc(Cn2c3ccc(NC(=O)CCc4ccc(O)cc4)cc3c(=O)n2C)ccc1F | nt | nt | 28.5* | nt | 20.0 | -5.4
Cc1ccc(C)c(NC(=O)c2nnn(Cc3ccccc3)c2N)c1 | -4.2 | 11.4 | 27.4* | 22.1 | 21.3 | -0.8
Cc1nn(Cc2ccc(Cl)c(Cl)c2)c(C)c1NC(=O)c1cc(-c2ccco2)on1 | 1.9 | -3.3 | 38.1* | 4.4 | 30.8* | 0.8
CCCCNc1c(-c2ccc(OC)c(SC3CCCCC3)c2)nc2ccc(C)cn12 | nt | nt | 38.4*! | nt | 50.1* | 53.3*
CCO/C(C)=N/Oc1cncnc1 | nt | nt | 2.3 | nt | nt | nt
COc1ccc(OC)c(CC(=O)Nc2ccc3c(c2)c(=O)n(C)n3Cc2cccc(C(F)(F)F)c2)c1 | nt | nt | 82.0* | nt | 29.1* | 3.7
CCOC(=O)N1CCN(C(=O)COc2ccc3ccccc3c2Br)CC1 | -0.4 | 4.8 | 49.6* | 7.4 | 78.7* | -2.4
CCN(CC)C(=O)c1cccc(-c2csc(C(C)(O)c3ccncc3)n2)c1 (stereo unspecified) | nt | nt | 40.1* | nt | 30.5* | 7.4

Screening data as filed in PubChem.
